# Data taken from PubChem BioAssay (EPA / NIEHS).
# Where “and” joins values, the source holds several entries; their conditions need not be identical. Identical values can stand only once. Some compounds were tested as several samples or in several runs, with calls that do not always agree. Calls of active or inactive are those of the source. How the source made its calls: active means hit-call score of the fitted dose curve at least 0.9, where 1 is the maximum; inactive means score below 0.9.
# Read-out: Pselectin, SELP (gene 6403)
# Assay: BSK_4H_Pselectin: BioMAP Diversity Plus: 4H Assay for Pselectin Biomarker Activity (AID 2283026)
# Settings: primary human endothelial cells (HUVEC); actives raise or lower the signal
# Procedure: BSK_4H is a cell-based, multiplexed-readout assay that uses umbilical vein endothelium, a human vascular primary cell, with measurements taken at 24 hours after chemical dosing in a 96-well plate.BSK_4H_Pselectin is an assay component measured in the BSK_4H assay. It measures P-Selectin antibody related to regulation of gene expression using ELISA technology.Data from the assay component BSK_4H_Pselectin was analyzed into 1 assay endpoint. This assay endpoint, BSK_4H_Pselectin, was analyzed with bidirectional fitting relative to DMSO as the negative control and baseline of activity. Using a type of binding reporter, gain or loss-of-signal activity can be used to understand changes in the signaling as they relate to the gene SELP. Furthermore, this assay endpoint can be referred to as a primary readout, because this assay has produced multiple assay endpoints where this one serves a signaling function. To generalize the intended target to other relatable targets, this assay endpoint is annotated to the cell adhesion molecules intended target family, where the subfamily is selectins.
# The levels of cell surface (or secreted, indicated by the prefix "s") biomarker endpoints were measured by ELISA. Overt cytotoxicity to cells in confluent adherent cultures (all systems other than the BT system) was assessed by measuring total protein levels using sulforhodamine B (SRB) staining in parallel cultures at the time of biomarker measurements, indicated as SRB endpoints. For proliferation assays for adherent cell types, individual cell types are cultured at sub-confluence and relative cell numbers quantified by SRB staining at time points optimized for each system (48 h: 3C and CASM3C systems; 72 h: BT and HDF3CGF systems; 96 h: SAg system). SRB was performed by staining cells with 0.1% SRB after fixation with 10% TCA and reading wells at 560 nm.Viability and proliferation of PBMC (T cells) was quantified by Alamar Blue reduction for the SAg and BT systems. For PBMC viability (referred to as PBMC Cytotoxicity within the assay endpoint names), cells were plated (75,000/well in a 96-well plate) and then chemical samples added for 1 h before addition of activators, SEB and TSST-1 (20 ng/mL final concentration each). Cells were incubated for 90 h. Then, Alamar Blue (20 uL/well) (Invitrogen, Cat DAL1100) was added for 6 h, and the plates were read with a fluorescence microplate reader at 546/580 nm (excitation/emission). For PBMC proliferation, cells were plated and activated as above but incubated for only 16 h prior to addition of Alamar Blue. Plates were read after 6 h.
SMILES,outcome,AC50
CCNc1nc(NC(C)C)nc(SC)n1,inactive,–
CN(C)c1nc(=O)n(C2CCCCC2)c(=O)n1C,inactive,–
Nn1cnnc1,inactive,–
CN(C)CCO,inactive,–
CCSC(=O)N(CC)C1CCCCC1,inactive,–
NS(=O)(=O)C(F)(F)C(F)(F)C(F)(F)C(F)(F)C(F)(F)C(F)(F)C(F)(F)C(F)(F)F,–,27.6 µM (active) and 43.9 µM (active) and 45.9 µM (active)
CC(C)(c1ccccc1)c1ccc(O)cc1,–,32.6 µM (active)
CCCCCCCCCc1ccc(O)cc1,–,12.5 µM (active)
CCOP(=S)(OCC)SCSC(C)(C)C,inactive,–
CCOC(=O)C(O)(c1ccc(Cl)cc1)c1ccc(Cl)cc1,–,32.2 µM (active)
Clc1ccc(C(Cl)(Cl)Cl)cc1,inactive,–
CCCCCCOC(=O)c1ccccc1C(=O)OCCCCCC,–,29.3 µM (active)
COS(=O)(=O)OC,inactive,–
O=S(=O)(O)C(F)(F)C(F)(F)C(F)(F)C(F)(F)C(F)(F)C(F)(F)F,inactive,17.2 µM (active)
O=NN(c1ccccc1)c1ccccc1,inactive,–
Clc1ccc(C(c2ccccc2Cl)C(Cl)(Cl)Cl)cc1 (stereo not given),–,19.1 µM (active)
Cc1ccccc1[N+](=O)[O-],inactive,–
ClC(Cl)=C(c1ccc(Cl)cc1)c1ccc(Cl)cc1,–,31.3 µM (active)
Cc1cc(-c2ccc(N)c(C)c2)ccc1N,inactive,–

SMILES,outcome,AC50
CCCCCCCCOC(=O)c1ccccc1C(=O)OCCCCCCCC,inactive,–
Clc1ccc(Cl)cc1,inactive,–
O=C(O)C(F)(F)C(F)(F)C(F)(F)C(F)(F)C(F)(F)C(F)(F)C(F)(F)C(F)(F)C(F)(F)F,inactive,50.1 µM (active) and 49.5 µM (active)
ClC1=C(Cl)[C@]2(Cl)[C@@H]3[C@H]4C[C@H]([C@@H]5O[C@H]45)[C@@H]3[C@@]1(Cl)C2(Cl)Cl,inactive,–
C[C@]12CCC(=O)C=C1CC[C@@H]1[C@@H]2CC[C@@]2(C)[C@H]1CC[C@]2(C)O,inactive,–
C1CC2OC2CC1C1CO1 (stereo not given),inactive,–
Cc1cc2c3c(c1)C(c1ccccc1)=N[C@@H](NC(=O)c1ccncc1)C(=O)N3CC2,inactive,–
CO/C=C(/C(=O)OC)c1ccccc1COc1cccc(C(F)(F)F)n1,inactive,–
O=C(N[C@H]1CN2CCC1CC2)c1cc2ccoc2cn1,inactive,–
CC1=C2C[C@H]3[C@@H](CC=C4C[C@@H](O)CC[C@@]43C)[C@@H]2CC[C@]12O[C@@H]1C[C@H](C)CN[C@H]1[C@H]2C,inactive,–
O=C(O)C(F)(F)C(F)(F)C(F)(F)C(F)(F)C(F)(F)F,inactive,–
Sc1ccccc1,inactive,–
Oc1ccc(C(c2ccc(O)cc2)(C(F)(F)F)C(F)(F)F)cc1,–,15.7 µM (active)
C=CC(=O)NCNC(=O)C=C,inactive,–
O=C(NC(=O)c1cc(F)c(F)cc1Cl)Nc1cc(F)ccc1N1CCC(C(=O)O)CC1,inactive,–
c1ccc(-c2ccccc2)cc1,inactive,–
C=CC(N)=O,inactive,–
CCC(=O)O[C@H]1CC[C@H]2[C@@H]3CCC4=CC(=O)CC[C@]4(C)[C@H]3CC[C@]12C,–,34 µM (active)
CC(c1ccc(O)cc1)(c1ccc(O)cc1)c1ccc(O)cc1,–,31.9 µM (active)
